Results as given in PubChem BioAssay (EPA / NIEHS).
The source made the active and inactive calls. The calls were made as follows: active = hit-call score of the fitted dose curve at least 0.9, where 1 is the maximum; inactive = score below 0.9.

Key:
Settings in all cases: mRNA level, 48 h; actives raise or lower the signal
[1] = read-out: CYP2E1 (gene 1571); test: LTEA_HepaRG_CYP2E1: Life Technologies and Expression Analysis (LTEA) Assay for CYP2E1 using HepaRG (AID 2283485)
Method in brief: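 HepaRG cells in serum-free induction medium exposed 48 h to test chemicals, 8 half-log concentrations up to 100 uM in 0.5% DMSO, duplicate. CYP2E1 mRNA by qRT-PCR, normalized to ACTB, GAPDH, POLR2A; bidirectional fit versus DMSO.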

[2] = read-out: CYP4A11 (gene 1579); test: LTEA_HepaRG_CYP4A11: Life Technologies and Expression Analysis (LTEA) Assay for CYP4A11 using HepaRG (AID 2283486)
Method in brief: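 Differentiated HepaRG cells, 48 h after plating, exposed in duplicate for 48 h to 8 half-log concentrations up to 100 uM in 0.5% DMSO in serum-free induction medium. CYP4A11 mRNA measured by TaqMan qRT-PCR, normalized to ACTB, GAPDH and POLR2A.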

[3] = read-out: Cytochrome P450 3A4 (Homo sapiens) (UniProt P08684); test: LTEA_HepaRG_CYP3A4: Life Technologies and Expression Analysis (LTEA) Assay for CYP3A4 using HepaRG (AID 2283487)
Method in brief: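 CYP3A4 transcript measured by TaqMan qRT-PCR and normalized to three housekeeping genes after 48 h chemical exposure of human HepaRG cells. Top concentration 100 uM, half-log steps, 0.5% DMSO vehicle; gain or loss fitted against DMSO baseline.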

[4] = read-out: DNA damage-inducible transcript 3 (DDIT3), DDIT3 (gene 1649); test: LTEA_HepaRG_DDIT3: Life Technologies and Expression Analysis (LTEA) Assay for DNA damage-inducible transcript 3 (DDIT3) using HepaRG (AID 2283488)
Method in brief: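 Differentiated human HepaRG cells in serum-free induction medium were exposed in duplicate for 48 h to 8 concentrations (top 100 uM, half-log steps, 0.5% DMSO). DDIT3 mRNA measured by TaqMan qRT-PCR, normalized to ACTB/GAPDH/POLR2A; bidirectional fit versus DMSO.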

[5] = read-out: Pro-epidermal growth factor (Homo sapiens) (UniProt P01133); test: LTEA_HepaRG_EGF: Life Technologies and Expression Analysis (LTEA) Assay for Epidermal growth factor (EGF) using HepaRG (AID 2283489)
Method in brief: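 HepaRG cells (~100,000/well, 48 h pre-culture) exposed in duplicate for 48 h in serum-free induction medium to 8 half-log concentrations up to 100 uM in 0.5% DMSO. EGF mRNA by qRT-PCR, normalized to ACTB/GAPDH/POLR2A; bidirectional fit versus DMSO.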

[6] = read-out: Early growth response protein 1 (EGR1) transcription factor, EGR1 (gene 1958); test: LTEA_HepaRG_EGR1: Life Technologies and Expression Analysis (LTEA) Assay for Early growth response protein 1 (EGR1) transcription factor using HepaRG (AID 2283490)
Method in brief: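 Differentiated HepaRG cells in serum-free induction medium exposed 48 hours, duplicate, to 8 half-log concentrations up to 100 uM in 0.5% DMSO. EGR1 mRNA measured by TaqMan qRT-PCR, normalized to ACTB, GAPDH, POLR2A; bidirectional fit versus DMSO.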

[7] = read-out: Ezrin (EZR), EZR (gene 7430); test: LTEA_HepaRG_EZR: Life Technologies and Expression Analysis (LTEA) Assay for Ezrin (EZR) using HepaRG (AID 2283491)
Method in brief: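 HepaRG, 48 h chemical exposure, 8-pt half-log series from 100 uM, 0.5% DMSO vehicle, duplicates. Read-out: EZR mRNA by TaqMan qRT-PCR (Fluidigm array), housekeeping-normalized; bidirectional curve fit vs DMSO baseline.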

[8] = read-out: Cytochrome P450 3A7 (Homo sapiens) (UniProt P24462); test: LTEA_HepaRG_CYP3A7: Life Technologies and Expression Analysis (LTEA) Assay for CYP3A7 using HepaRG (AID 2283492)
Method in brief: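 Differentiated HepaRG cells in serum-free induction medium exposed 48 h in duplicate to 8-point half-log series from 100 uM top in 0.5% DMSO. CYP3A7 mRNA by qRT-PCR, normalized to ACTB/GAPDH/POLR2A, bidirectional fit versus DMSO.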

[9] = read-out: CYP3A5 (gene 1577); test: LTEA_HepaRG_CYP3A5: Life Technologies and Expression Analysis (LTEA) Assay for CYP3A5 using HepaRG (AID 2283493)
Method in brief: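 Differentiated HepaRG cells in serum-free induction medium were dosed 48 h with test chemicals (8-point half-log series, top 100 uM, 0.5% DMSO, duplicate). CYP3A5 mRNA measured by qRT-PCR, normalized to ACTB, GAPDH, POLR2A; bidirectional fit versus DMSO.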

[10] = read-out: Fatty Acid-Binding Protein 1 (FABP1), FABP1 (gene 2168); test: LTEA_HepaRG_FABP1: Life Technologies and Expression Analysis (LTEA) Assay for Fatty Acid-Binding Protein 1 (FABP1) using HepaRG (AID 2283494)
Method in brief: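 Differentiated human HepaRG cells exposed 48 h in serum-free induction medium to eight half-log concentrations up to 100 uM (0.5% DMSO), duplicate. FABP1 mRNA by qRT-PCR, normalised to ACTB, GAPDH, POLR2A; bidirectional fitting against DMSO.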

[11] = read-out: Cytochrome P450 4A22 (Homo sapiens) (UniProt Q5TCH4); test: LTEA_HepaRG_CYP4A22: Life Technologies and Expression Analysis (LTEA) Assay for Cytochrome P450 4A22 (CYP4A22) using HepaRG (AID 2283495)
Method in brief: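 Differentiated HepaRG cells in serum-free induction medium exposed 48 h in duplicate to eight half-log concentrations up to 100 uM in 0.5% DMSO. CYP4A22 mRNA quantified by TaqMan qRT-PCR, normalized to ACTB, GAPDH and POLR2A; bidirectional fit versus DMSO.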

[12] = read-out: Cytochrome P450 7A1 (Homo sapiens) (UniProt P22680); test: LTEA_HepaRG_CYP7A1: Life Technologies and Expression Analysis (LTEA) Assay for Cytochrome P450 7A1 (CYP7A1) using HepaRG (AID 2283496)
Method in brief: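 Gene expression endpoint in human HepaRG liver cells treated for 48 h with test chemicals (up to 100 uM, 0.5% DMSO). Values come from bidirectional concentration-response fitting versus DMSO.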

[13] = read-out: Glutathione S-Transferase (GSTA2), GSTA2 (gene 2939); test: LTEA_HepaRG_GSTA2: Life Technologies and Expression Analysis (LTEA) Assay for Glutathione S-Transferase (GSTA2) using HepaRG (AID 2283497)
Method in brief: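 Differentiated human HepaRG cells were exposed in duplicate for 48 h in serum-free induction medium, 8 points from 100 uM top in half-log steps, 0.5% DMSO. GSTA2 mRNA was measured by TaqMan qRT-PCR, normalized to ACTB, GAPDH and POLR2A; bidirectional fit versus DMSO.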

[14] = read-out: Glutamate-cysteine ligase catalytic (GCLC), GCLC (gene 2729); test: LTEA_HepaRG_GCLC: Life Technologies and Expression Analysis (LTEA) Assay for Glutamate-cysteine ligase catalytic (GCLC) using HepaRG (AID 2283498)
Method in brief: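 Differentiated HepaRG cells exposed 48 h in serum-free induction medium, eight-point half-log series topping at 100 uM in 0.5% DMSO, duplicates. GCLC mRNA by qRT-PCR normalized to ACTB, GAPDH and POLR2A, fitted bidirectionally versus DMSO.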

[15] = read-out: growth arrest and DNA damage 45 (GADD45G), GADD45G (gene 10912); test: LTEA_HepaRG_GADD45G: Life Technologies and Expression Analysis (LTEA) Assay for growth arrest and DNA damage 45 (GADD45G) using HepaRG (AID 2283499)
Method in brief: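 Differentiated human HepaRG cells, 48 h post-plating, exposed 48 h in serum-free induction medium to 8 half-log concentrations (top 100 uM, 0.5% DMSO) in duplicate. GADD45G mRNA measured by Fluidigm TaqMan qRT-PCR, normalized to ACTB, GAPDH, POLR2A; bidirectional fit versus DMSO.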

[16] = read-out: Glutamate-cysteine ligase regulatory (GCLM), GCLM (gene 2730); test: LTEA_HepaRG_GCLM: Life Technologies and Expression Analysis (LTEA) Assay for Glutamate-cysteine ligase regulatory (GCLM) using HepaRG (AID 2283500)
Method in brief: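 Differentiated human HepaRG cells exposed 48 h in serum-free induction medium to 8-point half-log concentrations (top 100 uM, 0.5% DMSO), in duplicate. GCLM mRNA quantified by qRT-PCR, normalized to ACTB, GAPDH, POLR2A; bidirectional fitting versus DMSO.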

[17] = read-out: Glutathione S-transferase M3 (GSTM3), GSTM3 (gene 2947); test: LTEA_HepaRG_GSTM3: Life Technologies and Expression Analysis (LTEA) Assay for Glutathione S-transferase M3 (GSTM3) using HepaRG (AID 2283501)
Method in brief: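 Differentiated human HepaRG cells were exposed in duplicate for 48 h in serum-free induction medium, 8 points from 100 uM top in half-log steps, 0.5% DMSO. GSTM3 mRNA was measured by TaqMan qRT-PCR, normalized to ACTB, GAPDH and POLR2A; bidirectional fit versus DMSO.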

[18] = read-out: Heat shock 70 kDa protein 1 (HSPA1A), gene 3303; test: LTEA_HepaRG_HSPA1A: Life Technologies and Expression Analysis (LTEA) Assay for Heat shock 70 kDa protein 1 (HSPA1A) using HepaRG (AID 2283502)
Method in brief: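 Differentiated human HepaRG cells in serum-free induction medium were exposed in duplicate for 48 h to eight concentrations (top 100 uM, half-log steps, 0.5% DMSO). HSPA1A mRNA was quantified by qRT-PCR, normalized to ACTB, GAPDH and POLR2A, and fitted bidirectionally against DMSO.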

[19] = read-out: Hypoxia-inducible factor 1-alpha (Homo sapiens) (UniProt Q16665); test: LTEA_HepaRG_HIF1A: Life Technologies and Expression Analysis (LTEA) Assay for Hypoxia-inducible factor 1 (HIF1A) Trancription factor using HepaRG (AID 2283503)
Method in brief: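 HepaRG, 48 h exposure, 8-pt half-log series from 100 uM, 0.5% DMSO vehicle, duplicates. Readout: HIF1A transcript by qRT-PCR (Fluidigm array), housekeeping-normalised. Bidirectional curve fit vs DMSO baseline.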

[20] = read-out: 3-Hydroxy-3-Methylglutaryl-CoA Synthase 2 (HMGCS2), HMGCS2 (gene 3158); test: LTEA_HepaRG_HMGCS2: Life Technologies and Expression Analysis (LTEA) Assay for 3-Hydroxy-3-Methylglutaryl-CoA Synthase 2 (HMGCS2) using HepaRG (AID 2283504)
Method in brief: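 Human HepaRG cells in serum-free induction medium were exposed in duplicate for 48 h to 8-point half-log series from 100 uM top in 0.5% DMSO. HMGCS2 mRNA measured by TaqMan qRT-PCR, normalised to ACTB, GAPDH, POLR2A; bidirectional fit versus DMSO.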

Measured: AC50

Chain of Cytochrome P450 3A4 (Homo sapiens) (P08684 whole entry, looked up): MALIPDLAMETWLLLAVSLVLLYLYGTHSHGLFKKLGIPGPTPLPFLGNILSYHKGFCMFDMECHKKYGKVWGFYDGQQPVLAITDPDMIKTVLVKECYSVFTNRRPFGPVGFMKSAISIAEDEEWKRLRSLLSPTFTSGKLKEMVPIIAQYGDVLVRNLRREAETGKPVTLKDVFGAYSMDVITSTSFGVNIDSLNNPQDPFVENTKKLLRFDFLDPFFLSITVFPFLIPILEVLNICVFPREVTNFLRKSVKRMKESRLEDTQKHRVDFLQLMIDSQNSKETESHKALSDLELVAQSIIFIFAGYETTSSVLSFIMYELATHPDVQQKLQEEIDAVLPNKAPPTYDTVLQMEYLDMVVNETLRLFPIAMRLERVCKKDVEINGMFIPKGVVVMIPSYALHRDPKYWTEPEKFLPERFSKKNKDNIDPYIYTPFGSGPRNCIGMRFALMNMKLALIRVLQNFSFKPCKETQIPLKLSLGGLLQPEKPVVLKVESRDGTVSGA
Chain of Cytochrome P450 3A7 (Homo sapiens) (P24462 whole entry, looked up): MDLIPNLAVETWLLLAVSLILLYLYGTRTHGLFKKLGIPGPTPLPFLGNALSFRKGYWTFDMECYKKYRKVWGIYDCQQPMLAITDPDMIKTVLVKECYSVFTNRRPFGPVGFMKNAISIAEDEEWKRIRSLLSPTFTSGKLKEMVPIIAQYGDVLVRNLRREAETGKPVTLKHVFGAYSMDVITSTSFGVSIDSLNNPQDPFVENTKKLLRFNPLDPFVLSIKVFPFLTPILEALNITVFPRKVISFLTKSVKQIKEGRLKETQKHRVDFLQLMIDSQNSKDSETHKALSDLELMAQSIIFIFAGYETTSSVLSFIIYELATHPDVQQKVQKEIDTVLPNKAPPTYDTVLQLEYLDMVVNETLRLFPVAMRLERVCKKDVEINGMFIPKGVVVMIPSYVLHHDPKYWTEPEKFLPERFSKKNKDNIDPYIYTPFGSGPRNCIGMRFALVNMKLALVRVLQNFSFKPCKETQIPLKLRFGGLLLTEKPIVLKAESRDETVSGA
Chain of Hypoxia-inducible factor 1-alpha (Homo sapiens) (Q16665 whole entry, looked up): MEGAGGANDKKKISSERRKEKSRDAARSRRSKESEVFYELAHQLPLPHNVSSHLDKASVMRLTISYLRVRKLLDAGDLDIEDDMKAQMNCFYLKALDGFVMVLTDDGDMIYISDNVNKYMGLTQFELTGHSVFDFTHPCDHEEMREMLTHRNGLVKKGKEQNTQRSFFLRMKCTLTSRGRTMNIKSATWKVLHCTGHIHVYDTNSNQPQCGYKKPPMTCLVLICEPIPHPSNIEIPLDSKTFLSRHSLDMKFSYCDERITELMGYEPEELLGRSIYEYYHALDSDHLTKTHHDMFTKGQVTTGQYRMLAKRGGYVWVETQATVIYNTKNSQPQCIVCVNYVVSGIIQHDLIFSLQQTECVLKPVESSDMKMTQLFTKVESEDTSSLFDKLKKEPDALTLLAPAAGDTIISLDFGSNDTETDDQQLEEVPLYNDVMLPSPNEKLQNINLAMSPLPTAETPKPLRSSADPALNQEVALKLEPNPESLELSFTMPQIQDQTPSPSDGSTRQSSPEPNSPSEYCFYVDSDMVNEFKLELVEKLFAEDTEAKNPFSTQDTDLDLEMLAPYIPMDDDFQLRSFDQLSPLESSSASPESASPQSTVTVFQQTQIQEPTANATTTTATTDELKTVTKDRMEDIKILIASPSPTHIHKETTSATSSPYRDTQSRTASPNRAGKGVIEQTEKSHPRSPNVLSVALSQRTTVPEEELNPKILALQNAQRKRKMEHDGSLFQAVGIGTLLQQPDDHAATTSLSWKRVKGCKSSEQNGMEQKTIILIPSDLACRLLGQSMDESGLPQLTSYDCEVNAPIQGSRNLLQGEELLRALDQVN

Oc1ccc(C(c2ccc(O)cc2)(C(F)(F)F)C(F)(F)F)cc1
active: [1] 79.4 µM | [2] 76.6 µM | [3] 81.7 µM | [4] 79.3 µM | [5] 80.1 µM | [6] 81.5 µM | [9] 80.2 µM | [10] 92.5 µM | [12] 89.6 µM | [13] 79.5 µM | [18] 72.8 µM | [19] 83.5 µM | [20] 79.4 µM
inactive: [7] | [8] | [11] | [14] | [15] | [16] | [17]

Cc1ccccc1CO[C@@H]1C[C@@]2(C(C)C)CC[C@]1(C)O2
active: [3] 23.1 µM | [18] 50 µM
not listed: [1]
inactive: all other assays above
